Shown are actives, neighbours in structure and some others; about 1.1% of the full set was active somewhere.
LDHA block – blocks human lactate dehydrogenase A | P00338 | purified LDHA, NADH/diaphorase-resazurin fluorescence; hits give low values | activity change, % (values are at about 110 or 230 µM) | actives 0.15% (n = 480,000) | AID 1347041; in the data active = activity change below about -30%; inconclusive = mostly about -25% to -30%;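 note: plate controls were DMSO wells for no effect and wells without enzyme for full effect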
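Remaining NADH was detected by diaphorase (0.133 mg/mL) converting 37 µM resazurin to fluorescent resorufin, read at 0 and 20 minutes. The preceding 5-minute room-temperature reaction used 2 nM LDHA, 0.2 mM sodium pyruvate and 0.06 mM NADH at pH 7.4.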
PTHR1 ag – agonists of human PTHR1 parathyroid hormone receptor. AID 743266. actives 0.075% (n = 410,000). Potency, µM (titrated, usually from 115 µM), inactives show top-dose activation, hits mostly activators. HEK293 GP2 PTHR1 cells, GloSensor cAMP luminescence, 1 h; note: potency is the fitted concentration of half-maximal effect; nearly all actives have a fitted effect of over 55% in size
Target sequence (Q03431 whole entry, looked up): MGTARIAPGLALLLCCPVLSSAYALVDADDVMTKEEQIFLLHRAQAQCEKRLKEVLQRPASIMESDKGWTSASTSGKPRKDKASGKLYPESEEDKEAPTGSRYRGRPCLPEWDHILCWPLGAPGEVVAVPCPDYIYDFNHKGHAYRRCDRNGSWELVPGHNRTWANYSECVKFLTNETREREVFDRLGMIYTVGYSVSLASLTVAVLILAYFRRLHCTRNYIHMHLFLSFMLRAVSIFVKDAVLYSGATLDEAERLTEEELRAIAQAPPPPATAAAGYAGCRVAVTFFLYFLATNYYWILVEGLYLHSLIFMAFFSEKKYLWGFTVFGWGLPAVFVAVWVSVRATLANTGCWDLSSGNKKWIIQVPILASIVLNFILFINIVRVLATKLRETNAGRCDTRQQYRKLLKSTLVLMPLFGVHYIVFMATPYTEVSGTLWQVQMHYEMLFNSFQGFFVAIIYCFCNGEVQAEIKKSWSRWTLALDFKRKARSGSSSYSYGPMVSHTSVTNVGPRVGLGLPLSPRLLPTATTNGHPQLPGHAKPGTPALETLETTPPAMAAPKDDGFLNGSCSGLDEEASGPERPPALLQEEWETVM
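HEK-293-derived GP2 cells expressing PTHR1 and a GloSensor cAMP reporter, 3,000/well, plated overnight, given luciferin plus IBMX (each 0.5 mM as added) for 1 h at 37 °C, then compound for 1 h at 37 °C. Luminescence was read after 15 min at room temperature.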
RGS4 inh – human RGS4 inhibition | Transcreener GDP fluorescence polarization, RGS4-accelerated GTP hydrolysis | Potency, µM (doses to about 114 µM), inactives show at the top dose activity change, negative = inhibition, usual class: inhibitors | actives 0.039% (n = 390,000) | AID 504845; note: potency is the fitted concentration of half-maximal effect; % is set by controls: 0 for no effect and ±100 for the full control effect; nearly all actives have a fitted effect of over 75% in size
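MLSMR compounds (23 nl, pin-transferred) preincubated 10 min at room temperature with a 500nM (2x) first reagent, then RGS4 at 900nM (2x) plus Transcreener GDP mix added; fluorescence polarization (620/688 nm) read before and after 90 min at 30 °C.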
BRCA1 expr up – increases BRCA1 expression | MCF7-BRCA1-FFLuc reporter, luminescence, 48 h; response scale: scaled: vehicle 0%, 10 µM genistein 100% | Potency, µM (doses to about 46.1 µM), for inactives: at the top dose activation, actives largely listed as activators | actives 1.1% (n = 380,000) | AID 624202; note: potency is the fitted concentration of half-maximal effect; nearly all actives have a fitted effect of over 80% in size
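Reporter cells (MCF7, BRCA1 promoter-firefly luciferase) received library compounds across a concentration series for 48 h. End-point luminescence was measured and concentration-effect curves derived after normalization.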
p53 reactivator – mutant p53 re-activation in reporter cells; H1299 p53-A138V BP100-luciferase reporter, luminescence, 24 h; Potency, µM (titrated, usually from 92.2 µM), for inactives: at the top dose activity change, positive = activation, usual class: activators; actives 0.063% (n = 320,000); AID 504706; note: potency is the fitted concentration of half-maximal effect; % of control where 0% means no effect; nearly all actives have a fitted effect of over 45% in size
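H1299 (p53-null), stable ts p53-A138V + BP100-Luc; 1000 cells/well, Opti-MEM/10% FBS; cpd 4 pt, 1:5; 24 h, 37 deg C, 5% CO2; detection reagent 10 min RT; luminescence.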
The depositor's hits bear a star; i = inactive; ? = inconclusive; . = no result given; [ ] = dose if it differs, or a comment. Unless noted, calls come from the whole dose curve; as a rule, active = well fitted curve in the direction sought with a large enough effect; inconclusive = small, poorly fitted or top-dose-only effect, or another doubt; inactive = no such curve, though single readings can be large; an effect the other way counts as inactive or inconclusive.

SMILES	LDHA block	PTHR1 ag	RGS4 inh	BRCA1 expr up	p53 reactivator
CC(C)COc1ccc(C(=O)Nc2nonc2-c2ccc(OC(C)C)cc2)cc1	-30*	.	.	.	.
N#C/C(=N\Nc1ccc([N+](=O)[O-])cc1)C(=N)N1CCOCC1	-5	i	-7%	?	12%
O=C(Nc1ccc(Oc2cccnc2)cc1)c1ccccc1F	-6	-30%[57.5 µM]	-9%	4µM*	8%
COc1ccccc1N1CCN(C(=O)CNC(=O)c2cn(-c3ccccc3OC)c(=O)c3ccccc23)CC1	1	i	-26%	65%	-1%
O=[N+]([O-])c1ccc(/C=C/c2ccc([N+](=O)[O-])cc2)cc1	-1	.	.	.	.
CC1CCN(C(CNC(=O)c2ccccc2SC(F)F)c2cccs2)CC1 (configuration not stated)	1	.	.	.	.
O=C(c1cc(COc2ccc(F)cc2Cl)on1)N1CCSCC1	-3	-13%	-3%	6.3µM*	?
CCOC(=O)c1cnc(SCC(=O)c2ccc(C)cc2)nc1N	-7	-18%[57.5 µM]	7%	-18%	4%
CN(C)C(=O)CSc1nnc2sc3ccccc3n12	-2	-11%	6%	2%	14%
Cc1ccc2nc(N(CCN3CCOCC3)C(=O)CCS(=O)(=O)c3ccccc3)sc2c1	-7	-6%	-18%	-10%	?
COC1CCN(C(=O)c2cc(COc3cc(C)ccc3C)on2)CC1	-2	-8%	.	64%	.
Cc1nc(Nc2ccccc2C(F)(F)F)sc1C(=O)N(C)C	-4	-3%	-34%	10µM*	1%
CN(C)c1ccc(-c2noc(-c3ccccc3O)n2)cc1	4	-26%[57.5 µM]	5%	-62%	7.1µM*
O=[N+]([O-])c1ccc2oc(/C=C/c3ccc(O)cc3)nc2c1	-8	-10%	.	10µM*	.
COc1ccc(C(=O)c2ccsc2N)cc1	-11	-10%	-5%	11µM*	16%
O=C1CCc2cc(-c3csc(NC4CC4)n3)ccc2N1	-20	.	.	.	.
COc1ccccc1-n1cc(C(=O)NCC(=O)N2CCN(c3ccccc3)CC2)c2ccccc2c1=O	-5	i	-6%	13µM*	7%
COC(=O)c1nc2ccccc2nc1N1CCN(c2cc(C)ccc2C)CC1	4	.	.	.	.
O=C(CN(C1CCCCC1)S(=O)(=O)c1ccc(Br)cc1)N1CCOCC1	-7	.	.	.	.
Cc1ccc(NC(=O)c2ccc(C(C)(C)C)cc2)cc1[N+](=O)[O-]	0	-3%	-19%	8.9µM*	?
Cc1ccc2nc(-c3ccncc3)cc(C(=O)O)c2c1	7	.	.	.	.
CC(C)N1CCc2c(sc(N)c2-c2nc3ccccc3s2)C1	5	.	.	.	.
O=C(NCc1ccc(F)cc1)Nc1ccccc1	-1	i	-9%	10µM*	22%
CCn1c2ccccc2c2cc(CN3CCN(S(=O)(=O)Cc4ccccc4)CC3)ccc21	-30*	i	-1%	-41%	1%
O=C(NCc1ccncc1)Nc1ccc2c(c1)OCO2	-15	-3%	12%	12%	12%
SMILES	LDHA block	PTHR1 ag	RGS4 inh	BRCA1 expr up	p53 reactivator
COc1ccc(NC(=O)c2sccc2C)cn1	-4	i	-14%	7.9µM*	?
Cc1ccc(C(=O)CC(C(=O)O)c2c[nH]c3ccccc23)cc1 (configuration not stated)	10	.	.	.	.
Cc1ccc(CNC(=O)C(C)N2CCN(c3ccc([N+](=O)[O-])c4cnccc34)CC2)cc1 (configuration not stated)	9	.	.	.	.
Cc1cc(N/N=C/c2ccccc2)nc(N)n1	-6	-3%	10%[11.4 µM]	13µM*	16%
CCc1c(C)nc2cc(-c3ccc(OC)cc3)[nH]n2c1=O	-1	-9%[57.5 µM]	-1%	8.9µM*	7%
CN(C)C1(CNC(=O)c2cccc(S(=O)(=O)NCc3ccccc3)c2)CCCCC1	-9	32µM*	25%	-5%	-6%
Cc1ccc(C(=O)Nc2ccc(C(F)(F)F)n(C)c2=O)cc1	-2	-1%	0%	15%	11%
COc1ccc(CCC(=O)Nc2sccc2C#N)cc1	1	-13%	-10%	11µM*	1%
O=C(c1ccc(COc2ccc(Cl)cc2)cc1)N1CCCCC1	-2	i	7%	3.2µM*	0%
COc1ccc(Cc2nnc(-c3ccccc3)o2)cc1	0	i	18%	13µM*	6%
CC(C)(C)C(=O)Nc1nc2c(s1)CN(Cc1ccccc1)CC2	-8	-4%	20%	8.9µM*	8%

Screens from PubChem BioAssay.
